Reference: PubChem BioAssay AID1851 (National Center for Advancing Translational Sciences (NCATS), 2009)
Where “and” joins values, the source holds several entries; their conditions need not be identical. Equal entries are not always repeated. Screen size: about 16,000 compounds; about 2,600 (16%) were called active. Another 20% or so got no clear call; they are omitted. Calls follow the shape of the dose curve; as a rule, active = well fitted curve in the direction sought with a large enough effect; inconclusive = small, poorly fitted or top-dose-only effect, or effect the other way; inactive = no such curve, though single readings can be large or run the other way. The list is a sample of the results. Where a structure was tested more than once in an assay, its records may differ in their call.

The compounds below were run against Cytochrome P450 2D6 (Homo sapiens) (UniProt P10635) (assay: Cytochrome panel assay with activity outcomes). Conditions: recombinant CYP, pro-luciferin dealkylation, luminescence, p450-cyp2d6; series mostly up to 57.1 µM.
Chain of Cytochrome P450 2D6 (Homo sapiens) (P10635 whole entry, looked up): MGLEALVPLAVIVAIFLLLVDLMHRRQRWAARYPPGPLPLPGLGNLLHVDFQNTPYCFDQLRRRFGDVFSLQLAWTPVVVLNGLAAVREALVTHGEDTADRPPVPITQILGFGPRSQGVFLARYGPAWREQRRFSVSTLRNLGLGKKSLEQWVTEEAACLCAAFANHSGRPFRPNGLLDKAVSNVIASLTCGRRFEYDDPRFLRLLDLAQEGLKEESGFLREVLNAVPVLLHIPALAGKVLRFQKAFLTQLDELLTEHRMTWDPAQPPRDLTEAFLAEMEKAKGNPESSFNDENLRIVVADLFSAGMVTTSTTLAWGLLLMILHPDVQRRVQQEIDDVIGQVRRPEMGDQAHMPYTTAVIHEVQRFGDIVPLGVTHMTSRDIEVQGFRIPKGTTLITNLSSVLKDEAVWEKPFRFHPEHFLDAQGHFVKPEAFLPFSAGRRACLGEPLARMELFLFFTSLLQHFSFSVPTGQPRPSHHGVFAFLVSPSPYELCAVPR
% is scaled to controls: 0 for no effect and ±100 for the full control effect.

| Compound | AC50 | activity, negative = inhibition |
| --- | --- | --- |
| CN1[C@@H]2CC[C@H]1CC(OC(c1ccccc1)c1ccccc1)C2 (some centres not stated) | 2 µM (active) and 1.26 µM (active) |  |
| C[C@H]1CCCC=CC2C[C@H](OC(=O)CN(C)C)C[C@@H]2[C@@H](O)/C=C\C(=O)O1 (some centres not stated) |  | 9.34% [at 11.4 µM] (inactive) |
| COc1ccccc1CNC(=O)CCN1C(=O)COc2ccc(C)cc21 | inactive |  |
| C#CCN(C)CCCOc1ccc(Cl)cc1Cl | 2 µM (active) and 398 nM (active) |  |
| COC(=O)C(C)Sc1ccc2nnc(-c3ccc(F)cc3)n2n1 (configuration not stated) | inactive |  |
| COc1c(F)c(F)c(C(=O)O)c(Nc2ccc(C)cc2)c1F | inactive |  |
| Cc1ccc[n+](CC(=O)c2cc3ccccc3oc2=O)c1 | inactive |  |
| CC(C)c1cc(C(F)(F)F)nc(NNc2nc(C(C)C)cc(C(F)(F)F)n2)n1 | 126 nM (active) |  |
| CCOC(=O)Cc1cc(=O)n2[nH]c(C)c(-c3ccccc3)c2n1 | inactive |  |
| COc1ccc(-c2nc3cnc(N4CCN(C)CC4)nc3n(CCC#N)c2=O)cc1 | inactive |  |
| c1ccc(/C(=N/Nc2nc3ccccc3s2)c2ccccn2)cc1 |  | -1.95% [at 11.4 µM] (inactive) |
| Nc1nc(-c2ccc3ccccc3c2)cc(-c2cc(-c3ccc4ccccc4c3)nc(N)n2)n1 |  | 1.49% [at 11.4 µM] (inactive) |
| COc1ccc(C(=O)NC(C)c2cc(OC)c(OC)cc2Br)cc1 (configuration not stated) | inactive |  |
| CN(C)c1cc[n+](CC(=O)Nc2cc(C(F)(F)F)ccc2Cl)cc1 | 126 nM (active) |  |
| CC(C)NC(=O)N1CC[C@@]2(CCCN(S(C)(=O)=O)C2)C1 | inactive |  |
| NC(=O)c1ncn([C@@H]2O[C@@H](CO)[C@@H](O)[C@H]2O)c1O | inactive |  |
| Cc1cc(CNC(=O)[C@@H]2C[C@H]2[C@@H](NP(=O)(c2ccccc2)c2ccccc2)c2ccccc2)nn1C | inactive |  |
| C[N+](C)(C)c1nc(N)nc2c1ncn2[C@H]1O[C@@H](CO)[C@@H](O)[C@H]1O |  | 6.01% [at 11.4 µM] (inactive) |
| CCN1C(=O)[C@@H]2[C@H]3C(=CC[C@@H]2C1=O)C1(OCCCO1)[C@H]1O[C@@H]1[C@H]3O |  | -15.6% [at 11.4 µM] (inactive) |
| O=C(Nc1ccccc1-c1nc2ccccc2[nH]1)c1ccc(S(=O)(=O)N2CCCCC2)cc1 | inactive |  |
| O=C(CN1CCN(Cc2ccccc2)CC1)N1CCCc2c1c(=O)oc1ccc(O)cc21 | 12600 nM (active) |  |
| CCOC(=O)COc1c(OC)cc(Cl)cc1C1Nc2ccccc2C(=O)N1c1cccc(C)c1 (configuration not stated) | inactive |  |
| Cc1cc(C(C#N)c2cccc(Cl)c2)n2ncnc2n1 (configuration not stated) | inactive |  |
| CSc1nc2c(c(C(F)(F)F)n1)CC(C)CC2 (configuration not stated) | inactive |  |
| N#Cc1cccc(NC(=O)N2CCC3(CC2)CCN(C(=O)c2ccco2)CC3)c1 | inactive |  |
| Cc1ccc(N=Nc2c(N)n(-c3ccccc3)[nH]c2=O)cc1 | inactive |  |

| Compound | AC50 | activity, negative = inhibition |
| --- | --- | --- |
| COc1ccc2c(c1)N(C[C@@H](C)CN(C)C)c1ccccc1S2 | 63.1 nM (active) |  |
| Oc1oc(-c2ccccc2)nc1C=Nc1ccccc1 | inactive |  |
| CN(C)S(=O)(=O)c1cccc(NC(=O)COC(=O)c2ccc(Br)o2)c1 | inactive |  |
| CNc1ccnc(-c2ccccc2CN(C)C)n1 | 39.8 nM (active) |  |
| Cn1c(=O)c2cc(S(=O)(=O)NCCC(=O)NCCc3ccc(Cl)cc3)ccc2n(C)c1=O | 15800 nM (active) |  |
| COCCn1c(=O)c(-c2cccs2)nc2cnc(N3CCNCC3)nc21 | inactive |  |
| CCc1cc2c(NCc3ccco3)ncnc2s1 | 17800 nM (active) |  |
| Nc1nc(N)c2[nH]cnc2n1 (tested in a mixture with another compound) |  | -4.07% [at 11.4 µM] (inactive) |
| O=C(NCCc1c[nH]c2ccccc12)[C@@H]1C[C@H]1[C@@H](NP(=O)(c1ccccc1)c1ccccc1)c1ccccc1 | inactive |  |
| CCOC(=O)N1CCC(NC(=O)CS(=O)(=O)Cc2nc(-c3cccc(OC)c3)oc2C)CC1 | inactive |  |
| Cc1ccc(-n2nnnc2-c2cnc3ccc(Cl)cc3c2-c2ccccc2)cc1 | inactive |  |
| C/C(=N\NC(=O)c1ccc(Cl)cc1)c1cccc(NC(=O)C(C)C)c1 | inactive |  |
| Cn1c(=O)c2[nH]c(C3CCCC3)nc2n(C)c1=O | inactive |  |
| COc1ccc2[nH]cc(CCNc3ccnc(-c4ccoc4)n3)c2c1 | 12600 nM (active) |  |
| O=S(=O)(C=C(c1ccccc1)c1ccccc1)c1ccccc1 | inactive |  |
| COCC(=O)N1CCC[C@@]2(CCN(C(=O)Nc3cccc(F)c3)C2)C1 | inactive |  |
| O=C(O)CCC(=O)c1ccc(Cl)cc1 |  | 11.7% [at 11.4 µM] (inactive) |
| O=C1c2cccnc2C(O)N1C1CCCCC1 (configuration not stated) | inactive |  |
| COc1cc2c3cc1Oc1c(OC)c(OC)cc4c1[C@@H](Cc1ccc(O)c(c1)Oc1ccc(cc1)C[C@@H]3N(C)CC2)CN(C)C4 |  | 2.38% [at 11.4 µM] (inactive) |
| Oc1ccc([C@@H]2CNCCc3c2cc(O)c(O)c3Cl)cc1 | inactive and 3.16 µM (active) |  |
| CCCCSc1nc(C)cc(C)c1S(=O)(=O)c1ccccc1C | inactive |  |
| CCCCn1c(SCC(=O)N2CCCC2)nc2c1c(=O)n(C)c(=O)n2C | inactive |  |
| CCS(=O)(=O)N1CCC(C(=O)NCCCOC)CC1 | inactive |  |
| CCOC(=O)CSc1nc(-c2ccccc2)nc2ccccc12 | inactive |  |
| CN(C)C(=O)c1ccc(-c2cncnc2NCCN2CCOCC2)cc1 | inactive |  |
| [Cu].[O-]/N=C1/C(=[OH+])Nc2ccccc21.[O-]Nc1c(O)[nH]c2ccccc12 |  | -7.87% [at 11.4 µM] (inactive) |

| Compound | AC50 | activity, negative = inhibition |
| --- | --- | --- |
| Cc1ccc(S(=O)(=O)Nc2ccccc2C=O)cc1 |  | -1.56% [at 11.4 µM] (inactive) |
| CCN(CC)CCCNC(=O)C1CCC(=O)N(c2ccc(OC)cc2)C1c1ccc(F)cc1 (configuration not stated) | inactive |  |
| Cc1n[nH]c(C)c1N=Nc1cc(Cl)ccc1Cl | inactive |  |
| C=CCNc1sc(C(=O)c2ccccc2)c(N)c1C#N | inactive |  |
| CCN=C(Nc1ccc(Cl)cc1)c1cccnc1 | inactive |  |
| CC1(C)CC(NCc2ccc3c(c2)OCO3)CCO1 (configuration not stated) | 631 nM (active) |  |
| NS(=O)(=O)c1ccc(N=Nc2c(O)c(C(=O)O)cc3ccccc23)cc1 |  | 14.9% [at 11.4 µM] (inactive) |
| CCOc1c2ccc(C(=O)NCCc3cccs3)cc2nn1CC | 2240 nM (active) |  |
| CN1CCN(c2ncc3nc(-c4ccc(Cl)cc4)c(=O)n(CCC#N)c3n2)CC1 | inactive |  |
| CS(=O)(=O)N1CCC2(CCN(C(=O)Nc3cccc(C#N)c3)CC2)CC1 | inactive |  |
| COc1ccc(NC(=O)N2CC[C@@]3(CCCN(C(=O)c4cccn4C)C3)C2)cc1 | inactive |  |
| CC(C)(C)c1ccc(-c2c(C#N)c(N)nc3c2CCCC3)s1 | inactive |  |
| Clc1ccc(C(c2nnnn2C2CCCC2)N2CCN(Cc3ccncc3)CC2)cc1 (configuration not stated) | 1260 nM (active) |  |
| COc1ccc(/C=C(/C#N)C(=O)NC2CCCCC2)cc1Br | inactive |  |
| Cc1nc2cnc(N(C)C)nc2n(-c2ccccc2)c1=O | inactive |  |
| COc1ccc2[nH]cc(CCNc3ccnc(-c4ccc5c(c4)OCO5)n3)c2c1 | 7940 nM (active) |  |
| Cc1ccc(C(CC(=O)c2ccco2)SCCO)cc1 (configuration not stated) | inactive |  |
| OC(COCC1COc2ccccc2O1)CN1CCc2ccccc2C1 (configuration not stated) | 447 nM (active) |  |
| CCCC[C@H]1C[C@@H]1[C@@H]1N(P(=O)(c2ccccc2)c2ccccc2)C[C@@](O)(c2ccccc2)CC12CC2 | 15800 nM (active) |  |
| COc1ccc(C(=O)N2CC3(CC(c4ccc(Cl)cc4)=NO3)C[C@H]2C(=O)NCC(N)=O)cc1 (some centres not stated) | inactive |  |
| CCC(C)(C)NC(=O)c1ccc2c(c1)N(CC(=O)OC)C(=O)C(C)(C)O2 | inactive |  |
| CCN(CC)S(=O)(=O)c1cc(C(=O)Nc2ccncc2)ccc1Cl | 2240 nM (active) |  |
| COCCNC(=O)CCn1nc(-c2ccc(Cl)cc2)ccc1=O | inactive |  |
| CC[C@@]1(O)C(=O)OCc2c1cc1n(c2=O)Cc2cc3c(CN(C)C)c(O)ccc3nc2-1 |  | -7.02% [at 11.4 µM] (inactive) |
| Cc1ccc(C(=O)CNc2nc3c(c(=O)[nH]c(=O)n3C)n2Cc2ccccc2)cc1 | inactive |  |
| Cc1ccc(Cn2nc(C)c(NC(=O)c3cc(-c4ccco4)on3)c2C)cc1 | inactive |  |

| Compound | AC50 | activity, negative = inhibition |
| --- | --- | --- |
| Cn1cc(-c2nc3cncnc3n(CCN)c2=O)c2ccccc21 | inactive |  |
| CN(C)Cc1ccccc1-c1nccc(Nc2ccc(F)cc2)n1 | 10000 nM (active) |  |
| CC1(C)NC(=O)N(c2ccc([N+](=O)[O-])c(C(F)(F)F)c2)C1=O | inactive |  |
| CCN(CC)Cc1c(O)c(Cl)cc2c3c(c(=O)oc12)CCCC3 | 2510 nM (active) |  |
| CC(C)CN1CC[C@@]2(CCCN(C(=O)c3csnn3)C2)C1 | 501 nM (active) |  |
| O=C(O)C1C2C=CC(C2)C1C(=O)N1CCN(C/C=C/c2ccccc2)CC1 (configuration not stated) | inactive |  |
| Cn1cccc1C(=O)N1CCC2(CCN(Cc3ccncc3)CC2)CC1 | inactive |  |
| COc1cc(C(=O)Nc2ccc3c(c2)OCCO3)c(-n2cnnn2)cc1OC | inactive |  |
| COC(=O)[C@@]1(Cc2ccccc2)[C@H]2c3cc(C(=O)N4CCCC4)n(Cc4ccc(S(C)(=O)=O)cc4)c3C[C@H]2CN1C(=O)c1ccccc1 | inactive |  |
| C[C@@H](N1CCOCC1)[C@@](O)(c1ccccc1)c1ccccn1 |  | -15% [at 11.4 µM] (inactive) |
| COc1cccc(C2=NOC(C(=O)NCc3ccccn3)C2)c1 (configuration not stated) | inactive |  |
| Cc1cccc(CNc2ccnc(-c3cccnc3)n2)c1 | 631 nM (active) |  |
| NCC(=O)Nc1ccc(Cl)cc1C(=O)c1ccc[nH]1 |  | 3.55% [at 11.4 µM] (inactive) |
| CO[C@@H]1COC(=O)[C@H](COCc2ccccc2)NC(=O)C/C=C\[C@@H](C)[C@H](OC)COC(=O)[C@@H](C)NC(=O)C/C=C\[C@H]1C |  | 0.0549% [at 11.4 µM] (inactive) |
| CO[C@@H]1COC(=O)C/C=C\[C@@H](C)COC(=O)[C@H](COCc2ccccc2)NC(=O)C/C=C\[C@H]1C |  | 10.2% [at 11.4 µM] (inactive) |
| N#CC(c1ccc(Cl)cc1)(c1ncc(C(F)(F)F)cc1Cl)N1CCOCC1 (configuration not stated) | inactive |  |
| COc1ccc(NC(=O)/C(=C\c2cc(OC)c(OC)cc2[N+](=O)[O-])NC(=O)c2ccccc2)cc1 | inactive |  |
| Cc1nc(NC(N)=S)sc1C(=O)Nc1ccccc1 | inactive |  |
| COCCn1c(=O)c(-c2ccccc2)nc2cnc(Oc3cccc(Cl)c3)nc21 | inactive |  |
| Cc1c(C(=O)Nc2cccc(C(F)(F)F)c2)oc2ccc(S(=O)(=O)N3CCOCC3)cc12 | inactive |  |
| O=C(Nc1ccc(-c2nc3ccccc3o2)cc1)c1ccc(N2CCOCC2)c([N+](=O)[O-])c1 | inactive |  |
| C/C(=N\Nc1nc(N)cc(Cl)n1)c1cccc([N+](=O)[O-])c1 | inactive |  |
| Cn1c(=O)c2cc(S(=O)(=O)NCCC(=O)Nc3ccc(Cl)cc3)ccc2n(C)c1=O | inactive |  |
| CC(=O)NS(=O)(=O)c1ccc(NC(=O)NC2CCCCC2)cc1 | inactive |  |
